Assay outcomes (PubChem)
CYP2C9 activ: activators of human CYP2C9. activation factor at 5 µM. AID 1024. actives 1.4% (n = 96,000). recombinant CYP2C9, luciferin-H conversion, luminescence; stronger effect = higher value; factor 1 = untreated enzyme, 0 = blocked;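 active = activation factor of 2 or more for CYP2C9 at a 5 µM dose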;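 note: 0 = sulfaphenazole-blocked wells and 1 = vehicle-only wells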
Target sequence (P11712 whole entry, looked up): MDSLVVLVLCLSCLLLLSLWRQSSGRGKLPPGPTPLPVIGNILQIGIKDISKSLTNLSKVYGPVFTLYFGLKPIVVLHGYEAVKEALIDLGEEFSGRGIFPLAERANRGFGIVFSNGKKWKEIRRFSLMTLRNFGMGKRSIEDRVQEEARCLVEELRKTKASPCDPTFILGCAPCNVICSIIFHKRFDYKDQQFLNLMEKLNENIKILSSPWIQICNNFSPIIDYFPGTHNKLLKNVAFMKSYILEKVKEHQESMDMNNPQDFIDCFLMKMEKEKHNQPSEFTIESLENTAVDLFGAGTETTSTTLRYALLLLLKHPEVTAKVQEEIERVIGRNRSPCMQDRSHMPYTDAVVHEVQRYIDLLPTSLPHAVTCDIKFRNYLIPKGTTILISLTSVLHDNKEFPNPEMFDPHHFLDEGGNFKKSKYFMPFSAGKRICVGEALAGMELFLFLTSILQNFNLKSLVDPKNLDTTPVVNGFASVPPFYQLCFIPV
CYP2C9 inhib: inhibitors of human CYP2C9 | CYP2C9 Supersomes, luciferin-H conversion, luminescence | inhibition, % at 5 µM | actives 20% (n = 96,000);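 active = blocking of liver enzyme CYP2C9 beyond about 50% at 5 µM, limit read from the data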
PLAP activator: human PLAP activation; P05187; purified PLAP enzyme, luminescent substrate read-out; stronger effect = higher value; activation fold at 20 µM; actives 1.2% (n = 96,000); AID 696; in the data active = activation fold above about 2
CYP2C19 act: cytochrome P450 2C19 (human) activation; AID 1025; P33261; activation factor at 5 µM; 96,000 tested, under 10 active; recombinant CYP2C19, luciferin-H EGE luminescence; stronger effect = higher value; 0 = fully inhibited enzyme, 1 = untreated enzyme;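 active = activation factor of at least 2 at 5 µM in the primary screen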;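 note: 0 = wells with 2.5 mM tranylcypromine and 1 = vehicle-only wells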
CYP2C19 inh: human CYP2C19 inhibition. CYP2C19 Supersomes, luciferin-H EGE luminescence, 30 min. inhibition, % at 5 µM. actives 21% (n = 96,000);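 active = CYP2C19 inhibition above a set limit at 5 µM in the primary screen, cut at about 50% in these data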;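 note: plate controls were negative control wells for no effect and 2.5 mM tranylcypromine positive control for full effect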
An asterisk follows results filed as active. Rows were chosen to be rich in hits. Some 31% of all compounds tested hit in one or more screens of this group.

SMILES	CYP2C9 activ	CYP2C9 inhib	PLAP activator	CYP2C19 act	CYP2C19 inh
COc1ccccc1NC(=O)CNC(=O)c1ccccc1C	1.3	-34.8	1.3	0.8	23.6
Cc1cc(C)c(S(=O)(=O)N(CC(=O)N2CCOCC2)C2CCCCC2)c(C)c1	0.3	75.0*	1.7	0.6	36.6
Cc1ccc(Cl)cc1N1CCN(C(=O)Cc2cn(C)c3ccccc23)CC1	1.3	-26.4	2*	0.5	52.8*
COc1ccc(OC)c(N/C=C2/CCCCC2=O)c1	0.4	55.1*	1.3	0.7	31.2
Cc1ccc(N2CCN(c3ccc(C)cc3)C2c2cccnc2)cc1	0.7	34.5	1.2	0.2	76.5*
O=[N+]([O-])c1cc(Br)c(O)c(/C=N/Nc2nnnn2-c2cccc3ccccc23)c1	0	100.1*	1.7	0.1	90.6*
O=C(Nc1nc2ccccc2[nH]1)c1ccc(Cl)c(S(=O)(=O)N2CCCC2)c1	0.7	33.2	1.9	0.6	43.2
CCCS(=O)(=O)N1CCC(C(=O)NCCc2ccc(C)cc2)CC1	0.9	5.9	0.8	1	2.4
O=C(NC1CCCCC1)n1c(=O)oc2ccc(Cl)cc21	1	4.7	0.8	0.9	13.2
CCn1cc(Br)c(C(=O)Nc2cccc(Cl)c2)n1	0.3	66.5*	0.7	0.1	93.5*
COc1ccc(-n2nc3c(c2NC(=O)c2c(F)cccc2Cl)CS(=O)C3)cc1 (stereo not given)	1.1	-7.3	0.9	1.1	-7.5
CCn1cc(C(=O)N2CCN(C(=O)c3ccco3)CC2)c2cc(OC)c(OC)cc2c1=O	0.9	5.2	1.2	1	0.3
CCCSCCCNC(=O)Cn1cc2c(n1)CCCCC2	0.8	18.5	1	0.9	9.3
C/C(=N/NC(=O)c1ccoc1C)C12CC3CC(CC(C3)C1)C2	0.9	12.0	1.1	0.4	56.6*
COc1ccccc1/C=N/NC1=NCCCCC1	1	2.1	1.1	0.9	6.1
COC(=O)CSc1nc2sc3c(c2c(=O)n1C1CCCCC1)CCN(C)C3	0.5	51.7*	1.6	0.2	78.2*
Cc1cc(C(=O)OCn2nnc3ccccc3c2=O)c(C)o1	0.6	38.2	0.9	0.5	53.2*
Cc1ccc(C(=O)NCC2CCCO2)cc1N1CCCC1=O (stereo not given)	1.1	-5.9	1.1	1	-4.3
COC(=O)c1[nH]c2ccc(F)cc2c1NC(=O)C1=COCCO1	0.9	14.6	0.9	0.9	10.9
NC1=NC(c2ccc(Cl)cc2)n2c(nc3ccccc32)N1 (stereo not given)	0.9	10.5	1.7	0.1	88.5*
CC(C)C(=O)NC(=S)Nc1ccc(S(=O)(=O)NC(C)(C)C)cc1	0.5	50.0*	1	0.6	37.0
O=C(c1ccco1)N1CCC(c2ccccc2)C1 (stereo not given)	0.5	51.2*	1	0.2	78.1*
CC1=C(C(=O)OC(C)C)C(c2ccncc2)n2ncnc2N1 (stereo not given)	0.5	46.3	1.3	0.8	21.0
O=C(CNCC1CCCO1)N1CCCc2ccccc21 (stereo not given)	1.1	-13.6	1.1	1.2	-16.3
O=C1c2cccnc2C(=O)N1Cc1ccc2c(c1)OCO2	1.1	-8.0	1.1	0.9	7.7
SMILES	CYP2C9 activ	CYP2C9 inhib	PLAP activator	CYP2C19 act	CYP2C19 inh
CCOC(=O)c1sc(-n2[nH]c(C)cc2=O)nc1C	0.7	29.3	0.9	1	-0.2
CCOC(=O)c1cnc2ccccc2c1NCCc1ccc(OC)c(OC)c1	0.2	82.6*	1	0.3	74.7*
Cc1ccc(C(=O)Oc2ccc(C(=O)COC(=O)c3cnccn3)cc2)cc1	0.9	13.2	0.8	0.9	5.6
CCCCOc1ccc(C(=O)N2CC(C)OC(C)C2)cc1 (stereo not given)	1.3	-30.7	1	0.9	6.2
Cc1ccc(C)c(NC(=O)c2ccc3ccccc3n2)c1	1.1	-9.1	0.9	1.2	-16.5
COc1ccc(OCC(=O)Nc2sc3c(c2C(=O)NCC2CCCO2)CCC3)cc1 (stereo not given)	0	95.4*	1	0.3	70.1*
CCNC(=O)CN(c1ccc(C)cc1)S(=O)(=O)c1ccccc1	0.8	18.9	1	0.6	39.4
